In PubChem BioAssay AID1224856 (National Center for Advancing Translational Sciences (NCATS), 2016):
Results filed as inconclusive are left out. The source made the active and inactive calls. The call rests on the fitted dose curve; in most records, active means well fitted curve in the direction sought with a large enough effect; inconclusive means small, poorly fitted or top-dose-only effect, or another doubt; inactive means no such curve, though single readings can be large or run the other way.

Assay: Cell viability assay for measurement of the protective activity of small molecules against cell death caused by Zika virus infection in human astrocytes
Details: human astrocytes ZIKV-induced death, ATP luminescence, 72 h; series mostly up to 46.1 µM; protection from virus-induced death: at the top concentration
Summary of the method: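 Protection against Zika-induced death was measured in human astrocytes infected at 2 FFU/cell one hour after compound addition. After 72 h at 37 °C, ATP luminescence was read and converted to percent inhibition of the viability decrease.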

| SMILES | protection from virus-induced death | Potency |
| --- | --- | --- |
| O=C1C[C@@H](c2ccc(O)cc2)Oc2cc(O)cc(O)c21 | 4.81% (inactive) |  |
| Nc1ncnc2c1ncn2[C@@H]1O[C@@H](CO)[C@H](O)[C@H]1O | 3.79% [at 23.8 µM] (inactive) |  |
| CCCCCCCCCCCC(=O)[O][Sn]([CH2]CCC)([CH2]CCC)[O]C(=O)CCCCCCCCCCC | -3.89% (inactive) |  |
| CCC(C(=O)O)c1ccc(N2Cc3ccccc3C2=O)cc1 (stereo unspecified) | -4.84% (inactive) |  |
| CNC1[C@H](O)C(O[C@@H]2C(O)C(O[C@H]3O[C@H]([C@@H](C)NC)CC[C@H]3N)[C@@H](N)C[C@H]2N)OC[C@]1(C)O (stereo partly specified) | -0.423% (inactive) |  |
| O=C(Nc1ccc(C(=O)O)c(O)c1)c1ccccc1 | 1.26% (inactive) |  |
| Nc1ccc(O)c(C(=O)O)c1 | -4.35% (inactive) |  |
| Cc1cc(O)c2ccccc2c1O | -10.4% (inactive) |  |
| O=S(=O)(O)c1ccc2nc(-c3ccccc3)[nH]c2c1 | -6.93% (inactive) |  |
| CC(C)N[C@@H]1CCn2c(=O)[nH]c3cccc(c32)[C@@H]1O | -5.21% (inactive) |  |
| NC1CCC(Nc2nc(Nc3ccc(C(=O)N4CCCCC4)cc3)c3ncn(-c4cccc(F)c4)c3n2)CC1 (stereo unspecified) | -10.1% (inactive) |  |
| O=C(/C=C/c1ccccc1)NCCO | -2% (inactive) |  |
| Oc1ccc(/C=C/c2cc(O)cc(O)c2)cc1 | -6.36% (inactive) |  |
| O=C1CCC[C@@H]2[C@H]3CCCN4CCC[C@@H](CN12)[C@@H]34 | 3.66% (inactive) |  |
| COc1cccc(-c2ccc(NC(=O)C3=C(C(=O)O)CCC3)c(F)c2)c1 | 4.42% (inactive) |  |
| COc1ccc(CC2=NN3C([C@@H](CCc4ccccc4)[C@@H](C)O)=NC(C)C3C(=O)N2)cc1OC (stereo partly specified) | -2.71% (inactive) |  |
| C[C@@H]1CCN(C(=O)CC#N)C[C@H]1N(C)c1ncnc2[nH]ccc12 | -4.55% (inactive) |  |
| O=c1cc(-c2ccccc2)oc2cc(O)cc(O)c12 | 0.394% (inactive) |  |
| Cc1cc(O)c2c(c1)C(=O)c1cc(O)cc(O)c1C2=O | 0.358% (inactive) |  |
| CC(=NNC(=S)N1CCC1)c1ccccn1 | -5.84% (inactive) |  |
| CC(C(=O)O)c1ccc(C(=O)c2cccs2)cc1 (stereo unspecified) | 5.45% (inactive) |  |
| COCCn1c2c([n+](Cc3cnccn3)c1C)C(=O)c1ccccc1C2=O | -9.52% (inactive) |  |
| C[C@H](NC(=O)C(=O)Nc1ccccc1C(C)(C)C)C(=O)N[C@@H](CC(=O)O)C(=O)COc1c(F)c(F)cc(F)c1F |  | 3.88 µM (active) |
| O=C(O)c1cc([N+](=O)[O-])ccc1NCCCc1ccccc1 | -1.03% (inactive) |  |
| O=C(O)CCC(=O)c1ccc(-c2ccccc2)cc1 | -0.858% (inactive) |  |
| C[C@@H](O[C@H]1OCCN(Cc2n[nH]c(=O)[nH]2)[C@@H]1c1ccc(F)cc1)c1cc(C(F)(F)F)cc(C(F)(F)F)c1 | -9.91% (inactive) |  |
